Calls of active or inactive are those of the source.

The text below walks through data of PubChem BioAssay.

The test system of experiment [1] is Plasmodium falciparum Sir2 (PF13_0152, Sir2A). The experiment in a line: Plasmodium falciparum Sir2A binding compounds – biochemical, small-molecule microarray, 635 nm fluorescence, primary screen (AID 1098).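 Note: score merges spot fluorescence intensity with its signal-to-noise ratio.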 The conditions noted are these: fluorescence 635 nm, higher = more signal.
Experiment [2] is described as follows: probe aDKK1 binding to arrayed compounds – biochemical, biotinylated probe, 635/667 nm fluorescence, primary screen (AID 1099).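 Note: score merges 667nm spot fluorescence with signal to noise across triplicate slides.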 Conditions: small-molecule microarray, higher = more signal.
The nature of experiment [3]: probe aCHRDL2 binding to arrayed compounds – biochemical, biotinylated probe, 635/667 nm fluorescence, primary screen (AID 1100). Conditions: small-molecule microarray, higher = more signal.
Experiment [4] in a line: change in splice reporter luminescence, either direction, cell-based, HEK293, spliceosome inhibition project, primary screen (AID 1101).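 Note: HEK293 cells carrying a splicing-competent luciferase reporter gene; test concentration not given here.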 Conditions: HEK293 splicing luciferase reporter, 24 h, higher = more signal, called active from +8 up or from −8 down. (Reporter assays use an easily measured gene product as a stand-in for the process of interest.)
Experiment [5] has as its target Fibroblast growth factor 10 (Homo sapiens) (UniProt O15520). The experiment in a line: compounds binding fibroblast growth factor 10 – biochemical, small-molecule microarray, 635 nm fluorescence, primary screen (AID 1102). Conditions: FGF10 binding, fluorescence 635 nm, higher = more signal.
Experiment [6] deals with glycogen synthase kinase-3 (GSK3A per assay name; protocol says GSK3B). The experiment in a line: compounds binding glycogen synthase kinase-3 – biochemical, small-molecule microarray, 635 nm fluorescence, GSK3A, primary screen (AID 1103). Note: the record names both GSK3A and GSK3B. Conditions: fluorescence 635 nm, higher = more signal.
The target in experiment [7] is Epidermal growth factor receptor (Homo sapiens) (UniProt P00533). Kind of experiment: compounds binding epidermal growth factor receptor – biochemical, small-molecule microarray, 635 nm fluorescence, primary screen (AID 1104).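 Note: score merges 667 nm emission intensity with spot signal to noise over triplicate slides.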 Conditions: EGFR binding, higher = more signal.
Epidermal growth factor receptor (Homo sapiens), sequence (P00533 whole entry, looked up): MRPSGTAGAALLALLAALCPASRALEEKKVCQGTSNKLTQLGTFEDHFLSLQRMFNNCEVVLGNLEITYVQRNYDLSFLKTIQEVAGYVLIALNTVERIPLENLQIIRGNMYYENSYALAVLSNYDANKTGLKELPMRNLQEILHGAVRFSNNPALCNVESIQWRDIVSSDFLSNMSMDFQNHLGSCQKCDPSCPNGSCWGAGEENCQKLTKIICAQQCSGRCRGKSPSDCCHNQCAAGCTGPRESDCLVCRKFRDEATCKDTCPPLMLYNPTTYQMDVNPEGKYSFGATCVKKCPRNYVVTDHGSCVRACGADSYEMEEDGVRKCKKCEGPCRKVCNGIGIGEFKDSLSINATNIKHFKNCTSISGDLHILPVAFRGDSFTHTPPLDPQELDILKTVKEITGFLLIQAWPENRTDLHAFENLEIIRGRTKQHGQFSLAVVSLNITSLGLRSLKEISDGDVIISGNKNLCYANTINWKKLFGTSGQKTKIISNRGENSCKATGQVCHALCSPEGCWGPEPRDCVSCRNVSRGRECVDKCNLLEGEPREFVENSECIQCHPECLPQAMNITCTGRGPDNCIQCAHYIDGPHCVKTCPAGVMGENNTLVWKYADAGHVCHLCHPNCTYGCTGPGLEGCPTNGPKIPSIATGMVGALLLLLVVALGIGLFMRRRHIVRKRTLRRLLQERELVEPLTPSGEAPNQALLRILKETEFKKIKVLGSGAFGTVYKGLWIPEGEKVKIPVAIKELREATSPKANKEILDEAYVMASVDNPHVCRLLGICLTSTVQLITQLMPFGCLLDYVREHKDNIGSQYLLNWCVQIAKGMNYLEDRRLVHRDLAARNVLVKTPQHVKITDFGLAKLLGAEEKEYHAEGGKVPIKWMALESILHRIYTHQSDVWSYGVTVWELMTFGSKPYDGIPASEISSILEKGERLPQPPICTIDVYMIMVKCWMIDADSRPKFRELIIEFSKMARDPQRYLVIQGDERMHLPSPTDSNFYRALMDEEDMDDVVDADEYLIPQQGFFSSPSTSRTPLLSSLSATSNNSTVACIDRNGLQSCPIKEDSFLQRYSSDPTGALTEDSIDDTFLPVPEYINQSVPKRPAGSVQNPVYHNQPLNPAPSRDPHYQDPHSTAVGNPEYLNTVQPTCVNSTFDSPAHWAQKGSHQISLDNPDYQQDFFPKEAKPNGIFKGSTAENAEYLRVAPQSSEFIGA
For experiment [8], the target named is Follistatin-related protein 3 (Homo sapiens) (UniProt O95633). Kind of experiment: compounds binding follistatin-related protein 3 – biochemical, small-molecule microarray, 635 nm fluorescence, primary screen (AID 1105).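 Note: score merges emission near 667 nm and signal to noise per printed spot across three slides.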 Conditions: FSTL3 binding, higher = more signal.
Follistatin-related protein 3 (Homo sapiens), sequence (O95633 whole entry, looked up): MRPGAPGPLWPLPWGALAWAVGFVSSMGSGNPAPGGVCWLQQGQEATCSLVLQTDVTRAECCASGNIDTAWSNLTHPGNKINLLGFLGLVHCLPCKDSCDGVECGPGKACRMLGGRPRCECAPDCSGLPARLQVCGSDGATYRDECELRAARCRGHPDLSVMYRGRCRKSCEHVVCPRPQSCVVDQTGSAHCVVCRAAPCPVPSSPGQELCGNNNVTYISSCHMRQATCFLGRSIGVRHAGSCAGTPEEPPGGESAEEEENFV
Experiment [9] addresses Dickkopf-related protein 1 (Homo sapiens) (UniProt O94907). The experiment in a line: small molecules binding DKK1 protein – biochemical, small-molecule microarray, 635 nm fluorescence scan, primary screen (AID 1106).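 Note: score merges emission near 667 nm with signal to noise over three replicate slides.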 The conditions noted are these: higher = more signal.
Experiment [10] deals with Inhibin beta A chain (activin A). The experiment in a line: small molecules binding activin A – biochemical, small-molecule microarray, 635 nm fluorescence scan, primary screen (AID 1107).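 Note: mouse activin A protein probed at 4.33 µg/mL on printed slides; score merges bound-protein fluorescence near 667 nm with spot signal-to-noise.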 The conditions noted are these: INHBA, higher = more signal.
In experiment [11] the test system is Human papillomavirus type 1a protein E7 (residues 44-93). The experiment in a line: small molecules binding HPV E7 44-93 – biochemical, small-molecule microarray, residues 44-93, 635 nm fluorescence, primary screen (AID 1108).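 Note: E7 fragment applied at 1 µg/mL in TBST for 1 h at 4 C; score combines spot fluorescence with its signal to noise ratio.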 Conditions: fluorescence 635 nm, higher = more signal.
Experiment [12] is described as follows: hepatitis C replication reporter changes, two-sided – Huh7 cells, luciferase reporter, HCV replication inhibitor project, primary screen (AID 1109).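 Note: huh7 hepatoma cells harbouring a luciferase neomycin HCV replicon reporter; luciferase luminescence as measure of HCV replicon replication; test concentration not given here.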 Conditions: Huh7 HCV replicon luciferase reporter, 48 h; higher = more signal.
In experiment [13] the target is Left-right determination factor 2 (Homo sapiens) (UniProt O00292). The experiment in a line: small molecules binding LEFTY2 protein – biochemical, small-molecule microarray, 635 nm fluorescence scan, primary screen (AID 1110). The conditions noted are these: higher = more signal.
Left-right determination factor 2 (Homo sapiens), sequence (O00292 whole entry, looked up): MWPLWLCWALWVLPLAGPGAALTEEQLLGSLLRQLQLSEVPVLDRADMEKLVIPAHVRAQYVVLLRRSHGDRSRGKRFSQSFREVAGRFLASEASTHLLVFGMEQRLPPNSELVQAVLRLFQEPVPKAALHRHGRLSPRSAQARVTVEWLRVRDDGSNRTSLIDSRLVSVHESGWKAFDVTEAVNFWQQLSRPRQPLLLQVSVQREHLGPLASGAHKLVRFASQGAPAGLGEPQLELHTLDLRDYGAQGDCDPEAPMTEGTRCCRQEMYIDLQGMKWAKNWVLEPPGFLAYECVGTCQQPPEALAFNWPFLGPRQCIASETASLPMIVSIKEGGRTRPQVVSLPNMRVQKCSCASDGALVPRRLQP
Experiment [14] addresses Calmodulin-1 (Homo sapiens) (UniProt P0DP23). Kind of experiment: small molecules binding calmodulin-1 with EGTA – biochemical, small-molecule microarray, Cy5-labelled CALM1, profiling panel (AID 1111).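 Note: labelled calmodulin applied in Tris saline Tween buffer holding calcium plus EGTA and DTT.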 Conditions: Cy5-CALM1 binding fluorescence, higher = more signal.
The target is the same in experiment [15]. The experiment in a line: small molecules binding Ca-loaded calmodulin-1 – biochemical, small-molecule microarray, Cy5-labelled CALM1, plus calcium, artefact control for SMM control-protein annotation, profiling panel (AID 1112).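 Note: score merges spot fluorescence with signal to noise from triplicate slides.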 The conditions noted are these: Cy5-CALM1 binding fluorescence, higher = more signal.
A short description of experiment [16]: probe aWnt5a binding to arrayed compounds – biochemical, biotinylated probe, 635/667 nm fluorescence, primary screen (AID 1113).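 Note: score merges 667 nm fluorescence intensity with signal-to-noise per printed feature.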 The conditions noted are these: small-molecule microarray, higher = more signal.
Experiment [17] is described as follows: probe aShh binding to arrayed compounds – biochemical, biotinylated probe, 635/667 nm fluorescence, primary screen (AID 1114).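 Note: probe is biotin-labelled aShh protein from a stem cell growth factor screen; measures binding of labelled protein to compounds printed on the slide; score merges feature fluorescence at 667 nm with signal-to-noise.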 Conditions: small-molecule microarray, higher = more signal.
The nature of experiment [18]: probe aNog binding to arrayed compounds – biochemical, biotinylated probe, 635/667 nm fluorescence, primary screen (AID 1115).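 Note: probe is biotinylated aNog protein used at 0.15 µg/mL for 1 h at 4 C; z-score combines 667 nm fluorescence of each spot with its signal to noise.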 The conditions noted are these: small-molecule microarray, higher = more signal.
Experiment [19] concerns the target Torsin-1A-interacting protein 1 (Homo sapiens) (UniProt Q5JTV8). The experiment in a line: compound microarray binding of lysate hLAP1 – cell lysate, small-molecule microarray, COS7 lysate, 635/667 nm fluorescence, primary screen (AID 1116). Conditions: 635 nm fluorescence, higher = more signal.
The target in experiment [20] is Alpha-bungarotoxin (Bungarus multicinctus) (UniProt P60615). Kind of experiment: compounds binding labelled alpha-BTX control protein – biochemical, small-molecule microarray, Alexa647 label, 635/667 nm fluorescence, artefact control for SMM control protein annotation, profiling panel (AID 1117). Conditions: alpha-BTX-A647 binding fluorescence, higher = more signal.
Alpha-bungarotoxin (Bungarus multicinctus), sequence (P60615 whole entry, looked up): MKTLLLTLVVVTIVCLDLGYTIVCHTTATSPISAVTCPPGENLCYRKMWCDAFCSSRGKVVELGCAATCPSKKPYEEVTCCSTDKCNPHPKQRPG

Fibroblast growth factor 10 (Homo sapiens), sequence (O15520 whole entry, looked up): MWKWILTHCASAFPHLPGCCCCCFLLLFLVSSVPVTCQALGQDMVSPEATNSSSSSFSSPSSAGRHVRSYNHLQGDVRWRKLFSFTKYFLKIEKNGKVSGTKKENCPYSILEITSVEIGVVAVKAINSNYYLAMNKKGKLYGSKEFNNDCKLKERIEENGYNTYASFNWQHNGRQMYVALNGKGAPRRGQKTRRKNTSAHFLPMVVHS
Dickkopf-related protein 1 (Homo sapiens), sequence (O94907 whole entry, looked up): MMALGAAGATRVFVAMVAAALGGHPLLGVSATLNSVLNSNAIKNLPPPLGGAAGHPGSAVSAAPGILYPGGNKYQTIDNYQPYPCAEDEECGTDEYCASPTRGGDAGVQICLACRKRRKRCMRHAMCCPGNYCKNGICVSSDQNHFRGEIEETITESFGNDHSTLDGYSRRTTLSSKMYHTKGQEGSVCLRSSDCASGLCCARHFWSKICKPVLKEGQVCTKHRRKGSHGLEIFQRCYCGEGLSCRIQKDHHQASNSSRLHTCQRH
Torsin-1A-interacting protein 1 (Homo sapiens), sequence (Q5JTV8 whole entry, looked up): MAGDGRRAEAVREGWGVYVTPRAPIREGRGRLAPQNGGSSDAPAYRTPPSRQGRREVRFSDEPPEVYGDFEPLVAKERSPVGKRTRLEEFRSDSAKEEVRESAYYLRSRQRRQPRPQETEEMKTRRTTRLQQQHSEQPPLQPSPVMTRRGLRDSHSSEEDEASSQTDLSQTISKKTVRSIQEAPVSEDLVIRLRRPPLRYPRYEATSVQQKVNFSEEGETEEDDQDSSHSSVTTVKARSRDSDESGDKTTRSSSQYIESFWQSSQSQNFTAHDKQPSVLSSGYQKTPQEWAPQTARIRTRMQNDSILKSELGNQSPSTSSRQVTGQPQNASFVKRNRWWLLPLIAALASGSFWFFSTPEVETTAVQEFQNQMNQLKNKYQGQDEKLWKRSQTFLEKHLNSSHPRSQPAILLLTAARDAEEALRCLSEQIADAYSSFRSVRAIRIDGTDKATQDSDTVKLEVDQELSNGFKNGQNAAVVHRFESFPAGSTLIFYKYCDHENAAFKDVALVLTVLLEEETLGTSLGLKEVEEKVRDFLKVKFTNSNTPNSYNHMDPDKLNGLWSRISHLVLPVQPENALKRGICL

Consider `CCCCCN1CC=CC23O[C@@H]4/C=C\CCC(C)OC(=O)C4[C@H]2C(=O)N(CCCCCCO)[C@@H]3C1=O` (stereo not given in full), for which the composite z-score was 1.44 in experiment [1]; -0.219 in [2]; 0.248 in experiment [3]; -0.381 in experiment [5]; -0.459 in experiment [6]; -0.434 in experiment [7]. Besides, the composite z-score was -0.303 in experiment [8]; -0.397 in experiment [9]; 1.13 in experiment [10]; 0.342 in [11]; -0.78 in [13]; -0.384 in experiment [14]. In addition, the composite z-score in experiment [15] was 0.369; in [16] it was -0.202; in experiment [17], -0.0146; in experiment [18], -0.12; in experiment [19] it was 0.171; in experiment [20] it was -0.267. The results for the z-score in experiment [4] and in experiment [12] were -0.833 (inactive) and 0.499, respectively.

As for `O=C1N[C@@H](Cc2ccccc2)C(=O)N2[C@@H]1C[C@@H](C(=O)O)[C@H]2c1ccc(O)cc1`, the composite z-score in experiment [1] was 1.31; in [2] it was 0.731; in experiment [3], 0.707; in experiment [5], 0.727; in experiment [6], 0.86; in experiment [7], 0.315. For the same compound, the composite z-score in [8] was found to be 1.45; in experiment [9], 1.63; in [10], 0.853; in experiment [11], 0.436; in experiment [13] it was 0.572; in experiment [14] it was 0.58. The composite z-score was -0.661 in experiment [15]; 0.0718 in experiment [16]; 0.0711 in [17]; -0.0382 in experiment [18]; 0.466 in experiment [19]; 0.431 in experiment [20]. Further, the z-score is -0.485 (inactive) in [4] and 2.57 in [12].

`CC=CC(O)C1C=CC2C(=O)NC(=O)C2N1Nc1ccccn1` (stereo not given): the composite z-score is 0.733 in experiment [1]; -0.0419 in experiment [2]; -0.185 in [3]; 0.22 in experiment [5]; 0.717 in [6]; 0.673 in experiment [7]. Moreover, the composite z-score in [8] was 0.6; in experiment [9], 0.697; in experiment [10], 1.25; in [11] it was 0.434; in [13], 0.44; in experiment [14], -0.242. Further, the composite z-score is -1.1 in [15]; -0.254 in [16]; -0.0211 in experiment [17]; 0.342 in [18]; 0.372 in [19]; 0.439 in [20]. Also, the z-score is 1.12 (inactive) in experiment [4] and 0.634 in [12].

`CCOC(=O)C1=C[C@@H](C(C)(C)C)N(S(=O)(=O)c2ccc(C)cc2)[C@H]1c1ccc(C)cc1`: the composite z-score in experiment [1] amounted to 0.772; in experiment [2], 0.46; in experiment [3] it was 0.517; in experiment [5], 1.3; in [6], 0.995; in experiment [7], 0.78. For the same compound, the composite z-score in experiment [8] is 1.26; in [9], 0.541; in [10] it was 0.516; in experiment [11] it was 0.974; in experiment [13], 0.424; in [14], 1.81. In addition, the composite z-score is -0.0354 in experiment [15]; 0.0479 in experiment [16]; -0.0709 in [17]; 1.27 in experiment [18]; 0.229 in experiment [19]; 1.11 in [20]. The z-score was -0.598 (inactive) in [4] and -1.04 in experiment [12].

`NCCCCCNC(=O)[C@H]1C[C@H]2C(=O)N[C@@H](Cc3ccccc3)C(=O)N2[C@H]1c1ccc(O)cc1`: the composite z-score in experiment [1] is 1.16; in experiment [2], 1.42; in experiment [3], 0.937; in experiment [5] it was -0.0576; in [6], 0.431; in [7], -0.381. Also, the composite z-score in experiment [8] is 0.275; in [9], 0.224; in experiment [10], 1.39; in [11], 1.05; in [13], 0.202; in [14] it was 2.24. In addition, the composite z-score is 1.14 in experiment [15]; 0.183 in experiment [16]; 0.596 in experiment [17]; 0.859 in experiment [18]; 0.456 in experiment [19]; 0.949 in [20]. Also, the z-score in experiment [4] was 0.195 (inactive); in experiment [12], 0.0505.
